A short description of assay [1]: BSK_LPS_PGE2: BioMAP Diversity Plus: LPS Assay for Prostaglandin E2 (PGE2) Biomarker Activity (AID 2283082).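 For AC50: secreted prostaglandin E2 measured by ELISA in LPS-stimulated co-culture.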 The conditions noted are these: primary human HUVEC with PBMC; actives raise or lower the signal. Put shortly:
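LPS-activated HUVEC/PBMC co-culture; cmpd dosed, 24 h; PGE2 by ELISA; bidirectional fit vs DMSO; SRB (0.1%, TCA-fixed, 560 nm) in parallel plates for overt cytotox.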

Read-out in assay [2]: Macrophage colony-stimulating factor (MCSF), CSF1 (gene 1435)
The assay can be described thus: BSK_LPS_MCSF: BioMAP Diversity Plus: LPS Assay for Macrophage colony-stimulating factor (MCSF) Biomarker Activity (AID 2283083). The following applies: primary human HUVEC with PBMC; actives raise or lower the signal. Put shortly: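 Bidirectional fit versus DMSO of ELISA-measured M-CSF in co-cultured human umbilical vein endothelial cells and PBMC, sampled 24 h after dosing.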

Read-out in assay [3]: Tissue Factor, F3 (gene 2152)
The assay can be described thus: BSK_LPS_TissueFactor: BioMAP Diversity Plus: LPS Assay for Tissue Factor Biomarker Activity (AID 2283084). The conditions noted are these: primary human HUVEC with PBMC; actives raise or lower the signal. The gist of the method: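 Read-out: CD142 ELISA, 24 h. System: LPS-driven human endothelial/PBMC co-culture. Analysis: up- or down-signal fitted against DMSO.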

Read-out in assay [4]: Tumor necrosis factor (Homo sapiens) (UniProt P01375)
The assay can be described thus: BSK_LPS_TNFa: BioMAP Diversity Plus: LPS Assay for Tumour Necrosis Factor alpha (TNFa) Biomarker Activity (AID 2283085). The conditions noted are these: primary human HUVEC with PBMC; actives raise or lower the signal. Put shortly:
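Read-out is ELISA of TNFa in primary human endothelial cell–PBMC co-cultures at 24 h after compound. Activity in either direction was fitted against DMSO.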

Read-out in assay [5]: Vascular cell adhesion molecule 1 (VCAM1), VCAM1 (gene 7412)
The assay can be described thus: BSK_LPS_VCAM1: BioMAP Diversity Plus: LPS Assay for Vascular cell adhesion molecule 1 (VCAM1) Biomarker Activity (AID 2283086). The conditions noted are these: primary human HUVEC with PBMC; actives raise or lower the signal. Put shortly:
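HUVEC + PBMC co-culture, LPS system; compound 24 h; VCAM-1 by ELISA; bidirectional fit vs DMSO control; parallel SRB (0.1%, TCA-fixed, 560 nm) for cytotoxicity.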

Read-out in the next assay: CD38, CD38 (gene 952)
The assay can be described thus: BSK_SAg_CD38: BioMAP Diversity Plus: SAg Assay for CD38 Biomarker Activity (AID 2283087). The conditions noted are these: primary human HUVEC with PBMC; actives raise or lower the signal. Put shortly:
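Human HUVEC plus PBMC co-culture stimulated with superantigen; CD38 measured by ELISA 24 h after chemical dosing. Fluorescence read-out, bidirectional fit against DMSO; cytotoxicity tracked in parallel by SRB and Alamar Blue.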

Read-out in the next assay: CD40, CD40 (gene 958)
The assay can be described thus: BSK_SAg_CD40: BioMAP Diversity Plus: SAg Assay for CD40 Biomarker Activity (AID 2283088). The following applies: primary human HUVEC with PBMC; actives raise or lower the signal. The gist of the method: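 Endpoint derived by fitting increases or decreases versus DMSO controls. CD40 is detected by fluorescence ELISA in a human vascular co-culture of endothelium and PBMC at 24 h.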

Read-out in another assay: CD69, CD69 (gene 969)
The assay can be described thus: BSK_SAg_CD69: BioMAP Diversity Plus: SAg Assay for CD69 Biomarker Activity (AID 2283089).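 For AC50: cell surface CD69 protein quantified by ELISA with fluorescence detection.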 The conditions noted are these: primary human HUVEC with PBMC; actives raise or lower the signal. The gist of the method:
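ELISA, fluorescence read-out: CD69 on human umbilical vein endothelial cell + PBMC co-culture, 24 h post-dosing. Gain or loss of signal fitted bidirectionally against DMSO baseline.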

Read-out in assay [6]: Monocyte Chemoattractant Protein-1 (MCP1), CCL2 (gene 6347)
The assay can be described thus: BSK_SAg_MCP1: BioMAP Diversity Plus: SAg Assay for Monocyte Chemoattractant Protein-1 (MCP1) Biomarker Activity (AID 2283090). The following applies: primary human HUVEC with PBMC; actives raise or lower the signal. Put shortly:
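MCP-1 levels in the endothelial–PBMC SAg co-culture were quantified by ELISA at 24 h post-dosing; both increases and decreases versus DMSO scored. Cytotoxicity monitored by SRB total protein in parallel cultures.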

Read-out in assay [7]: E-selectin (Homo sapiens) (UniProt P16581)
The assay can be described thus: BSK_SAg_Eselectin: BioMAP Diversity Plus: SAg Assay for Eselectin Biomarker Activity (AID 2283091). The following applies: primary human HUVEC with PBMC; actives raise or lower the signal. The gist of the method: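 Endpoint values derive from bidirectional fitting relative to DMSO, using ELISA-measured E-selectin in a human vascular co-culture (umbilical vein endothelium plus PBMC) sampled 24 h after dosing.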

Read-out in assay [8]: Interleukin-8 (IL8), CXCL8 (gene 3576)
The assay can be described thus: BSK_SAg_IL8: BioMAP Diversity Plus: SAg Assay for Interleukin-8 (IL8) Biomarker Activity (AID 2283094). The conditions noted are these: primary human HUVEC with PBMC; actives raise or lower the signal. The gist of the method: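 ELISA read-out of IL-8 in a primary human vascular co-culture (umbilical vein endothelium plus PBMC), taken 24 h after compound addition. Values derive from bidirectional fits against DMSO negative controls.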

Assay [9] is described as follows: BSK_SAg_Proliferation: Cell Proliferation Assessment in the BioMAP Diversity Plus: SAg Assay (AID 2283095).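 Note: relative cell number as total protein by SRB absorbance in sub-confluent culture.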 The conditions noted are these: primary human HUVEC with PBMC. The gist of the method:
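Cells (endothelium plus PBMC, human primary) were dosed with chemical, cultured 96 h, fixed in 10% TCA and stained with 0.1% SRB. Absorbance at 560 nm gave relative protein, fitted bidirectionally relative to DMSO.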

In assay [10] the target is human CYP2B6, CYP2B6 (gene 1555) (UniProt P20813). The assay can be described thus: NVS_ADME_hCYP2B6: NovaScreen (NVS) CYP450-related Enzyme Activity (ADME) Assay for human CYP2B6 (AID 2283101; active = hit-call score of the fitted dose curve at least 0.9, where 1 is the maximum). The gist of the method:
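Fluorescence-based enzyme activity of recombinant human CYP2B6, measured 1 h post-dose against acetonitrile vehicle baseline. Screened at a single concentration of 10 uM in duplicate before concentration-response follow-up.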

In assay [11] the target is human CYP2D6, CYP2D6 (gene 1565) (UniProt P10635). The assay can be described thus: NVS_ADME_hCYP2D6: NovaScreen (NVS) CYP450-related Enzyme Activity (ADME) Assay for human CYP2D6 (AID 2283107; active = hit-call score of the fitted dose curve at least 0.9, where 1 is the maximum). Put shortly: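 Biochemical fluorescence assay, insect-cell-derived enzyme. Read at 1 h; inhibition taken from loss of signal against acetonitrile. Screened at 10 uM in duplicate, with concentration series for actives.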
human CYP2D6, CYP2D6 (gene 1565), sequence (P10635 whole entry, looked up): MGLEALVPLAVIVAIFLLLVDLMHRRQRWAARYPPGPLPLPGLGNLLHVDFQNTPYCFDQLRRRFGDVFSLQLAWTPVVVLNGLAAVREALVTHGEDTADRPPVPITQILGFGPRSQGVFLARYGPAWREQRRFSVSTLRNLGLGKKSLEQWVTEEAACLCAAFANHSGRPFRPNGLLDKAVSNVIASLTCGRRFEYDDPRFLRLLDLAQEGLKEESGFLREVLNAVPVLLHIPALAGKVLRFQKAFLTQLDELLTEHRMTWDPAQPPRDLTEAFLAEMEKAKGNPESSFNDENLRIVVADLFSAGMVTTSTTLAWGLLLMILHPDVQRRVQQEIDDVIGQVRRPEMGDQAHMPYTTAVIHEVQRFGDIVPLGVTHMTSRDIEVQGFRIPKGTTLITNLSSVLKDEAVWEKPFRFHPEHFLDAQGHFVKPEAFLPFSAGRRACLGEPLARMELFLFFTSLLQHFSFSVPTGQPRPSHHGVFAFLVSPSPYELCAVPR

Read-out in assay [12]: Monokine induced gamma interferon (MIG), CXCL9 (gene 4283)
The assay can be described thus: BSK_SAg_MIG: BioMAP Diversity Plus: SAg Assay for Monokine induced gamma interferon (MIG) Biomarker Activity (AID 2283092). The following applies: primary human HUVEC with PBMC; actives raise or lower the signal. Put shortly:
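ELISA readout of MIG/CXCL9; primary human umbilical vein endothelial cells co-cultured with peripheral blood mononuclear cells; 24 h post-dose; gain/loss fit vs DMSO baseline.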

Assay [13] is described as follows: BSK_SAg_PBMCCytotoxicity: PBMC Cytotoxicity Assessment in the BioMAP Diversity Plus: SAg Assay (AID 2283093).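 For AC50: PBMC superantigen activated with SEB plus TSST-1 one hour after compound addition.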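 Note: PBMC viability measured as Alamar Blue reduction fluorescence at 546/580 nm; fitted both ways against DMSO so a hit may be loss or gain of signal.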 The following applies: primary human HUVEC with PBMC. Put shortly:
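Compound added to 75,000 PBMC/well for 1 h; SEB and TSST-1 then added at 20 ng/mL final each; 90 h incubation; Alamar Blue 6 h; read 546/580 nm ex/em. Activity fitted bidirectionally relative to DMSO baseline.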

Inconclusive results are not listed. Calls of active or inactive are those of the source. Rule for the calls, unless noted: active = hit-call score of the fitted dose curve at least 0.9, where 1 is the maximum; inactive = score below 0.9.

Tumor necrosis factor (Homo sapiens), sequence (P01375 whole entry, looked up): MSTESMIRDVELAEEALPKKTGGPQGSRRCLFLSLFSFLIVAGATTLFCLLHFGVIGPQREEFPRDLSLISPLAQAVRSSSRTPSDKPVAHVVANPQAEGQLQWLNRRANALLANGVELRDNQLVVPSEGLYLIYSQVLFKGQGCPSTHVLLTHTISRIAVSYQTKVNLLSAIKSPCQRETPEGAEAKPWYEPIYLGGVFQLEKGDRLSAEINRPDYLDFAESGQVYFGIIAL
E-selectin (Homo sapiens), sequence (P16581 whole entry, looked up): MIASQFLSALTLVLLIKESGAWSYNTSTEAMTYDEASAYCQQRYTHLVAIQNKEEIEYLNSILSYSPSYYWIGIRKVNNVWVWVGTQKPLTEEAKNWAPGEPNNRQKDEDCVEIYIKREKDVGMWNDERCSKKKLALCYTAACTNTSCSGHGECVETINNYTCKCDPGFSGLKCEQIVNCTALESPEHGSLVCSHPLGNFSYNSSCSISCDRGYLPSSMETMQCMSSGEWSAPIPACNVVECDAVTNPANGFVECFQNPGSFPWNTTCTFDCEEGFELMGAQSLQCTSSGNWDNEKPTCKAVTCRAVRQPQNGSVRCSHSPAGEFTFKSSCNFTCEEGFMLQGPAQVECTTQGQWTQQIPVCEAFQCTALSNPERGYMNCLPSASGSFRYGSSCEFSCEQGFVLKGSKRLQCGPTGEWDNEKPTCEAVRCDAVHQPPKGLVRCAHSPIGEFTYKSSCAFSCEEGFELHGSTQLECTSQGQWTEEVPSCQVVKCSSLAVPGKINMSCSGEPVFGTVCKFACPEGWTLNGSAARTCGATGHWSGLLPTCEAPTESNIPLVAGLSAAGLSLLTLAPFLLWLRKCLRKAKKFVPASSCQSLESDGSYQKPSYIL
human CYP2B6, CYP2B6 (gene 1555), sequence (P20813 whole entry, looked up): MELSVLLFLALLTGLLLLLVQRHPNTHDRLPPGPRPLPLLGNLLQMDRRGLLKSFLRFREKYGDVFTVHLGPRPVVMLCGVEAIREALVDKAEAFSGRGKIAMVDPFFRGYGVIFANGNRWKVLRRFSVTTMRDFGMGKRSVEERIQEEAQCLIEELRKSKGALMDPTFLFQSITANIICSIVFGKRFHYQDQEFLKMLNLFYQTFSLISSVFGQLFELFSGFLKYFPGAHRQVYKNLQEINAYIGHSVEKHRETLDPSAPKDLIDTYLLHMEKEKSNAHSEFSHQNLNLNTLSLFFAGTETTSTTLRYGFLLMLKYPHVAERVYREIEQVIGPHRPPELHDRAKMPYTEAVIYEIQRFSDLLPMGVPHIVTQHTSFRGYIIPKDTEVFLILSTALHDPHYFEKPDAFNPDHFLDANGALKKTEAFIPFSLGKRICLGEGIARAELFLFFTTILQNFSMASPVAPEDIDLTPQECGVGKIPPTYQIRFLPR

The term AC50 denotes the concentration giving half of the maximal activity seen. Regarding `CCCCOC(=O)c1ccc(O)cc1`, the AC50 is 20 µM (active) in [1], 4.55 µM (active) in assay [10] and 4.89 µM (active) in assay [11]. Besides, the outcome in assay [2] was “inactive”; in assay [3] it was “inactive”; in [4], “inactive”; in assay [5] it was “inactive”; with CD38, CD38 (gene 952) it was “inactive”; with CD40, CD40 (gene 958) it was “inactive”. Further, the outcome in the assay with CD69, CD69 (gene 969) is “inactive”; in assay [6], “inactive”; in [7] it was “inactive”; in assay [8], “inactive”; in [9], “inactive”.

Take `NC(=O)c1nc(-c2cccc(-c3cc(F)ccc3OCC(F)(F)C(F)(F)F)c2)n[nH]1`: the AC50 was 38.2 µM (active) in assay [1]; 29.4 µM (active) in [2]; 33.4 µM (active) in assay [3]; 37.4 µM (active) in assay [4]; 35.3 µM (active) in [5]; 29.5 µM (active) in the assay with CD38, CD38 (gene 952). Further, the concentration at half-maximal activity (AC50) with CD40, CD40 (gene 958) is 26.9 µM (active); with CD69, CD69 (gene 969), 26.2 µM (active); in assay [6], 29 µM (active); in assay [7] it was 19.3 µM (active); in [12] it was 40.3 µM (active); in assay [8] it was 18.2 µM (active). The AC50 in [9] is 26.2 µM (active).

Regarding `CCCC(=O)OCCC(C)C`, the outcome in assay [1] was “inactive”; in assay [2], “inactive”; in assay [3], “inactive”; in assay [4], “inactive”; in assay [5], “inactive”; with CD38, CD38 (gene 952), “inactive”. Moreover, the outcome is “inactive” in the assay with CD40, CD40 (gene 958); “inactive” with CD69, CD69 (gene 969); “inactive” in [6]; “inactive” in assay [7]; “inactive” in assay [12]; “inactive” in assay [13]. Besides, the result in assay [8] and in assay [9] was inactive.

Take `CCCCCCCCCCCO`: the outcome in [1] is “inactive”; in assay [2] it was “inactive”; in assay [3], “inactive”; in assay [4], “inactive”; in assay [5] it was “inactive”; with CD38, CD38 (gene 952), “inactive”. Besides, the outcome with CD40, CD40 (gene 958) is “inactive”; with CD69, CD69 (gene 969) it was “inactive”; in assay [6], “inactive”; in assay [7], “inactive”; in assay [12], “inactive”; in assay [8], “inactive”. The AC50 in assay [9] was 33.6 µM (active).

Turning to `CN1C(=O)N(c2ccccc2Br)Cc2cnc(Nc3ccc4c(c3)OCC(CO)O4)nc21` (stereo unspecified), the AC50 was 3.63 µM (active) in assay [1]; 9.88 µM (active) in [2]; 3.52 µM (active) in assay [3]; 3.14 µM (active) in assay [4]; 7.92 µM (active) in [5]; 2.36 µM (active) with CD38, CD38 (gene 952). In addition, the AC50 with CD40, CD40 (gene 958) was 2.19 µM (active); with CD69, CD69 (gene 969), 2.08 µM (active); in assay [6], 1.9 µM (active); in assay [7], 1.37 µM (active); in assay [13] it was 1.87 µM (active); in assay [8] it was 1.62 µM (active). Also, in assay [9], the AC50 was 1.52 µM (active).

Turning to `CCCCCCCCN(C)CCCCCCCC`, the outcome was “inactive” in [1]; “inactive” in assay [2]; “inactive” in [3]; “inactive” in assay [4]; “inactive” in [5]; “inactive” in the assay with CD38, CD38 (gene 952). Besides, the outcome with CD40, CD40 (gene 958) was “inactive”; with CD69, CD69 (gene 969) it was “inactive”; in assay [6] it was “inactive”; in assay [7] it was “inactive”; in [12], “inactive”; in [8] it was “inactive”. Also, in assay [9], the result was inactive.

Turning to `Cc1c2ccccc2c(C)c2c1ccc1ccccc12`, the result in assay [1], in assay [3], in assay [4] and in [6] was inactive. Further, the AC50 was 20 µM (active) in assay [2]; 24.1 µM (active) in [5]; 28.6 µM (active) with CD38, CD38 (gene 952); 22.3 µM (active) with CD40, CD40 (gene 958); 20 µM (active) in the assay with CD69, CD69 (gene 969); 5.2 µM (active) in assay [7]. Besides, in [8], the AC50 was 26.4 µM (active).

For the origin of these results see PubChem BioAssay (EPA / NIEHS).
